# In the library only some 6.2% were active in any assay of this set; here they are far more common.
# RORgamma inh – ROR gamma (mouse) transcription inhibition; P51450; 310,000 tested, 5.4% active; Potency, µM (titrated, usually from 53.6 µM), for inactives: top-dose activity change, negative = inhibition, actives largely listed as inhibitors; Drosophila S2 Gal4-RORgamma UAS-luciferase reporter, 20 h; further: nearly all actives have a fitted effect of over 60% in size
# Target sequence (P51450 whole entry, looked up, the tested form may be a part): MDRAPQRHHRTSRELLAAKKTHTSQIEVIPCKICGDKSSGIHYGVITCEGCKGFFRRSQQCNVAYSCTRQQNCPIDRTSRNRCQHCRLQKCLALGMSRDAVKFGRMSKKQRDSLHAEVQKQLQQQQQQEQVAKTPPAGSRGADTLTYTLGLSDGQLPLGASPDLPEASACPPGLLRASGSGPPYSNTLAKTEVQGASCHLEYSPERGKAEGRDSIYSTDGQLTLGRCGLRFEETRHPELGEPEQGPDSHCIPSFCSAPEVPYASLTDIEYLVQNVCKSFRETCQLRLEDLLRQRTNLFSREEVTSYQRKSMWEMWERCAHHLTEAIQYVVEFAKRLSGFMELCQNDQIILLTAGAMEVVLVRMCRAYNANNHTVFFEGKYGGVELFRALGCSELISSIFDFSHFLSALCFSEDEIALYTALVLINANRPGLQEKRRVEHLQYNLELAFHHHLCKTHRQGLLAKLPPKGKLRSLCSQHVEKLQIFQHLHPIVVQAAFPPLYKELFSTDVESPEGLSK
#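 A Gal4/UAS one-hybrid system in insect cells: metallothionein-promoter Gal4–ROR gamma fusion plus Photinus luciferase reporter. Copper sulfate 700 uM final, 20 hr ambient incubation, luminescent detection after 10 min with reagent.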
# Luc counter – blocks Kinase-Glo luciferase, a counter-screen artifact; Q27757; Kinase-Glo luciferase, ATP luminescence, 8 min; Potency, µM (doses to about 38.3 µM), for inactives: top-dose activity change, negative = inhibition, hits mostly inhibitors; 200,000 tested, 0.28% active; AID 1379; further: nearly all actives have a fitted effect of over 60% in size
#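 Kinase-Glo luciferase light output from ATP and luciferin was measured with 10 uM ATP, within the enzyme's linear range. Buffer: 50 mM imidazole pH 7.2, 50 mM KCl, 7 mM MgCl2, 0.01% Tween 20, 0.05% BSA; luminescence read after 8 min at ambient temperature.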
# VP16 counter – Gal4-VP16 reporter inhibition counter-screen; Potency, µM (doses to about 53.6 µM), for the others: at the top dose activity, negative = inhibition, most hits filed as inhibitors; 310,000 tested, 3.5% active; AID 2546; Drosophila S2 Gal4-VP16 UAS-luciferase, luminescence, 20 h;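 further: Gal4-VP16 expression switched on by copper sulfate through the metallothionein promoter; nearly all actives have a fitted effect of over 50% in size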
# An asterisk follows results filed as active; ? = inconclusive; nt = not tested or not shown; [ ] = dose if it differs, or a comment. The call rests on the fitted dose curve; in most records, active means well fitted curve in the direction sought with a large enough effect; inconclusive means small, poorly fitted or top-dose-only effect, or another doubt; inactive means no such curve, though single readings can be large; an effect the other way counts as inactive or inconclusive. On the % scale 0 is the no-effect control and ±100 the full control effect; potency means the concentration at half of the fitted maximal effect.
SMILES,RORgamma inh,Luc counter,VP16 counter
Cc1nc(NC(=O)CSc2nc3cccnc3n2Cc2ccccc2)sc1C,12.6µM*,0.0%,?
CCC(=O)NC(=S)NNC(=O)c1ccc([N+](=O)[O-])cc1,?,0.6%,0.0%
COc1cc(C(=O)NCCC(c2ccccc2)c2ccccc2)cc(OC)c1OC,37.4%,nt,21.7%
CC(=O)Nc1ccc(NC(=O)C/C(C)=N/NC(N)=S)cc1,?,2.4%,-2.4%
C/C(N)=C(/C#N)C(=O)CSc1nc2cc(Cl)ccc2c(=O)n1Cc1ccco1,-20.0%,-1.1%,13.6%
CCC(C)Nc1nc(CN2CCOCC2)nc2sc3c(c12)CCC3 (stereo unspecified),11.2µM*,-1.8%,?
COc1ccccc1/C=N/NC(=O)C(C)Cn1cnc2ccccc21 (stereo unspecified),11.2µM*,0.1%,5.9%
C=CC[C@@H]1C=C[C@H](ON=C(C)C)[C@H](CO)O1,-8.1%[10 µM],nt,-8.4%[10 µM]
COC(=O)C1(C(=O)OC)CC(CO)C(=O)[C@H]1c1ccccc1 (stereo partly specified),10.8%,-0.5%,-23.3%
NC[C@@H]1O[C@H](C23CC4CC(CC(C4)C2)C3)Cc2c1ccc(O)c2O,?,-2.2%,?
[O-][N+]1=c2ccc(Nc3ccccc3)cc2=NC12CCCCC2,10µM*,-26.5%,12.6µM*
CC(=O)NCc1ccc(C(=O)CCl)cc1,?,0.5%,?
O=C(/C=C/c1cccs1)N1CCc2ccccc21,8.91µM*,?,?
CCN(CC)CCN(C(=O)CCOc1ccccc1)c1nc2ccc(F)cc2s1,-8.3%,1.6%,4.2%
Cc1c(Cl)cccc1NC(=O)CNc1ccccc1F,-35.7%,nt,-2.5%
Cc1cc(C)n(-c2nc(NCCCN(C)C)c3c4c(sc3n2)CCCC4)n1,3.98µM*,nt,7.08µM*
COc1ccc(CN(CCC(c2ccccc2)c2ccc(OC(C)C)cc2)C(=O)CCl)cc1OC (stereo unspecified),12.6µM*,-0.8%,?
COc1ccccc1Cn1c(=S)[nH]c2cc(C(=O)N3CCN(c4ccccc4OC)CC3)ccc2c1=O,?,nt,-10.3%
COc1ccc2[nH]c(C)c(CCNC(=S)Nc3ccccc3C)c2c1,?,-0.1%,?
CC1CCCC(NC(=S)Nc2ccc(SC(F)F)cc2)C1C (stereo unspecified),0.501µM*,-1.7%,5.01µM*
COCCNC(=S)Nc1ccccc1Cc1ccccc1,3.55µM*,1.3%,10µM*
CC(C)CO/N=C1/C[C@@H](O)[C@@H](O)[C@@H]2[C@@H]3C(=O)N(Cc4ccccc4)C(=O)[C@H]3CC[C@@H]12,-15.9%[10 µM],nt,-1.2%[10 µM]
Cc1ccc2cn[nH]c2c1NC(=S)NC(=O)c1ccccc1,?,-1.3%,-3.5%
CCC1Cc2cc(O)ccc2C2=C1c1ccc(O)cc1CC2CC (stereo unspecified),?,nt,12.6µM*
CCCCN1C[C@H](Cc2ccccc2)[C@@H](CC(=O)Nc2ccccc2)C1=O,41.2%,nt,2.3%
SMILES,RORgamma inh,Luc counter,VP16 counter
Cc1cc(C)nc(/N=C(\N)Nc2ccc(SC(F)F)cc2)n1,44.8%,nt,?
CCn1c(COc2ccccc2C)nnc1SCC(=O)O,-0.8%,5.1%,-10.5%
Fc1ccc(C2=NCCC(c3ccccc3)O2)cc1 (stereo unspecified),-18.1%[96.6 µM],1.7%[39.9 µM],-6.2%[96.6 µM]
Cc1onc(-c2c(F)cccc2Cl)c1C(=O)N(Cc1ccccc1)C(C)C,3.8%,nt,3.4%
CSCC[C@H](NC(=O)[C@H](Cc1ccc(OS(=O)(=O)O)cc1)NC(=O)[C@@H](N)CC(=O)O)C(=O)NCC(=O)N[C@@H](Cc1c[nH]c2ccccc12)C(=O)N[C@@H](CCSC)C(=O)N[C@@H](CC(=O)O)C(=O)N[C@@H](Cc1ccccc1)C(N)=O,13.2%,nt,0.6%
Cc1ccccc1NC(=O)CN1CCN(C)CC1,-16.1%,nt,-2.7%
S=C(Nc1ccccc1)N1CCOCC1,-25.6%,-2.4%,-1.6%
CCCCCC(=O)NNC(=S)NC(C)=O,-40.0%,1.6%,-9.3%
Cc1ccc(C(=O)CSc2ccc(-c3ccncc3)nn2)cc1,-2.6%,-2.5%,-5.6%
O=C(CC1C(=O)NCCN1Cc1c(F)cccc1Cl)NCCCn1ccnc1 (stereo unspecified),5.3%,-1.2%,-3.5%
Cn1ccnc1C1CCCCN1Cc1nc(-c2ccc3c(c2)OCO3)no1 (stereo unspecified),?,nt,-10.5%
S=C(NCC1CCCO1)Nc1ccc(Cl)cc1 (stereo unspecified),10µM*,-1.4%,?
COc1ccc(-c2c(C)nc3c(-c4ccsc4)cnn3c2N)cc1,-33.5%,nt,?
CCn1c(NCc2ccco2)nc2c1c(=O)n(C)c(=O)n2C,-30.8%,1.9%,-2.0%
COCCN(C(=O)CNC(=O)c1ccco1)C(C(=O)NC1CCCC1)c1ccc(F)cc1 (stereo unspecified),14.4%,nt,-9.7%
CC(=O)NCCC1CCN(C(=O)C2CCC(=O)N(C3CCCC3)C2)CC1 (stereo unspecified),-0.9%,nt,-1.9%
NC(=O)N/N=C/c1cn(-c2ccccc2)nc1-c1cccnc1,-3.4%,nt,3.5%
O=C(CCN1C(=O)/C(=C/c2cccs2)SC1=S)Nc1ccccn1,?,2.0%,-0.3%[10 µM]
CC(C)Oc1ccc(C(=O)NCC(=O)OCC(=O)N(C)Cc2cccs2)cc1,24.7%,-1.8%,-6.3%
CC1CCC(NC(=O)C2CC(=O)N(c3ccc(Cl)cc3)C2)CC1 (stereo unspecified),8.0%,nt,-4.5%
CC(C)CCn1c(=O)c2ccccc2n2c(=S)[nH]nc12,3.98µM*,nt,12.6µM*
CCCc1ccc(-c2ccc(/C=C/C(=O)O)cc2)nc1,0.159µM*,0.3%,?
CS(=O)(=O)N(CCc1ccccc1)CC(=O)Nc1ccc(Br)cc1F,-4.4%,nt,-7.4%
C=CCNC(=S)NCC=C,0.0%,nt,4.0%
CC(=O)Nc1ccc(Oc2ccc([N+](=O)[O-])cc2Cl)cc1,1.3%,1.4%,6.4%
SMILES,RORgamma inh,Luc counter,VP16 counter
CCOc1c(OC(C)=O)ccc(/C=C/c2ccc3cccc(OC)c3n2)c1[N+](=O)[O-],?,1.2%,-4.6%
C=CS(=O)(=O)c1ccc(Oc2ccc(S(=O)(=O)C=C)cc2)cc1,3.16µM*,-0.5%,2.24µM*
CC(C)c1ccc2oc(-c3cc(N)ccc3O)nc2c1,10µM*,-11.1%,22.4µM*
CCCOC(=O)/C(C)=N\NC(=O)c1ccco1,?,-0.2%,-23.2%
O=c1c(-c2ccc(F)cc2)nc2cnc(Oc3ccccc3)nc2n1Cc1cccs1,10.5%,nt,-1.2%
N/C(=N\OC(=O)c1ccccc1Cl)c1ccccn1,6.31µM*,11.2µM*,14.1µM*
CCOC(=O)N1CCC(NC(=O)c2cc(C(=O)Nc3ccc(S(=O)(=O)N4CCCCC4)cc3)ccc2CO)CC1,-26.9%,nt,?
Cc1ccc(S(=O)(=O)C2(C(=O)Nc3cccc(F)c3)CC2)cc1,-13.6%,-1.1%,-2.2%
Cc1ccc(C(=O)CCS(=O)(=O)c2ccc(Cl)cc2)cc1,15.8µM*,nt,?
O=C(CN1CCN(c2ccccc2)CC1)Nc1ccc(OCc2ccccc2)cc1,?,-2.0%,2.1%
CNS(=O)(=O)c1cn(CC(=O)NCc2ccc(N(C)C)cc2)cc1S(=O)(=O)NC,-0.6%,nt,-4.1%
CCNC(=S)N(CCc1c(C)[nH]c2ccc(C)cc12)Cc1cc(OC)c(OC)c(OC)c1,?,-3.0%,-23.7%
CCCCCN1C=CC(=C2C(=O)c3ccccc3C2=O)C=C1,1.12µM*,2.82µM*,1.26µM*
CCOC(=O)c1c(C=O)c2sc(C)cc2n1C,-24.4%,-4.1%,-5.7%
CC1CC2C3CCC4=CC(=O)C=C[C@@]4(C)[C@]3(F)C(O)C[C@]2(C)[C@]1(O)C(=O)COP(=O)(O)O (stereo partly specified),16.0%,-4.0%,-2.0%
O=S(Cc1ccc(Br)cc1)Cc1nnc(SCc2ccc(Br)cc2)n1-c1ccccc1 (stereo unspecified),?,3.6%,-20.9%
